High-throughput results deposited in PubChem BioAssay by National Center for Advancing Translational Sciences (NCATS).
S2 tox: reduces viability in counter-screen for ATXN expression inhibitors | S2 cells (HEK-293 line with an ATXN2-luciferase reporter) viability, CellTiter-Fluor protease fluorescence, 24 h | Potency, µM (series often up to 56.7 µM), hits mostly cytotoxic | 400,000 tested, 0.49% active; also: potency is read from the fitted curve at half-maximal effect; nearly all actives have a fitted effect of over 40% in size
HepG2 tox: HepG2 cytotoxicity, counter-screen for TGF-b inhibitors; HepG2 CAGA-GFP viability, ATP luminescence, 18 h; 410,000 tested, 0.76% active; Potency, µM (top dose mostly 46.1 µM), for inactives: at the top dose activity change, negative = cytotoxicity, usual class: cytotoxic; also: potency is read from the fitted curve at half-maximal effect
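CellTiter-Glo luminescence gave cytotoxicity after 18 hours at 37 degrees C. The cells were HepG2 CAGA-GFP in 1% FBS DMEM, stimulated with 500 pg/mL TGF-beta after compound addition. %Activity was normalised to no-cell wells (complete cell-killing) and DMSO (no toxicity), and curves were fitted and classified.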
DRD3 agonist: activates the human D3 dopamine receptor; 410,000 tested, 0.58% active; max activation, %; P35462; D3R DiscoveRx beta-arrestin cells, luminescence, 90 min; AID 652048; in the data active = max activation above about 30%; also: 0% is about no effect
Target sequence (P35462 whole entry, looked up): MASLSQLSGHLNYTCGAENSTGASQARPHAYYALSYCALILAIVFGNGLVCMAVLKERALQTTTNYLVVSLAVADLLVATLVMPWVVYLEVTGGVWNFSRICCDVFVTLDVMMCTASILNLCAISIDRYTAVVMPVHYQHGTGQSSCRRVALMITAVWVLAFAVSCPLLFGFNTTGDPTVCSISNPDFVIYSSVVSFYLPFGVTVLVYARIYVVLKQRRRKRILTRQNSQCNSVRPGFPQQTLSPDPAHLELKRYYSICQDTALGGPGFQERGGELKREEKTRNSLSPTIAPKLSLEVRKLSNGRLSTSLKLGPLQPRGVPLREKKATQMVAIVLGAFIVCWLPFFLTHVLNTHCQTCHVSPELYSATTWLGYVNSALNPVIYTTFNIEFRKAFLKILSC
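Cells at 1500/well, incubated overnight, then treated with pinned compounds (dopamine as control) for 90 min at 37 degrees C. DiscoveRx reagent added for 30 - 60 minutes at room temperature; luminescence read.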
ATXN2 expr inh: ATXN2 expression inhibition | HEK-293 ATXN2-luciferase reporter, luminescence, 24 h | 360,000 tested, 0.72% active | AID 1745845 | Potency, µM (top dose mostly 57 µM), without a hit: top-dose activity change, negative = inhibition, usual class: inhibitors; also: potency is read from the fitted curve at half-maximal effect; % is scaled to controls: 0 for no effect and ±100 for the full control effect; nearly all actives have a fitted effect of over 55% in size
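qHTS (up to 57 uM final) was run with 24 h compound exposure of reporter cells at 37 °C. Each well was multiplexed: SteadyGlo luminescence measured ATXN2-luciferase expression after a fluorogenic Gly-Phe-AFC viability readout (25 uM final).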
DRD3 antagonist: blocks the human D3 dopamine receptor. P35462. D3R cells, DiscoveRx beta-arrestin luminescence, antagonist mode; hits give low values. AID 652054. max response, negative = inhibition, %. 360,000 tested, 2.5% active; in the data active = max response below about -50%; inconclusive = no clear call, values can overlap the other calls; also: % is scaled to controls: 0 for no effect and ±100 for the full control effect
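Cells plated overnight at 1500 cells/well, then exposed to library compounds with dopamine controls for 90 minutes at 37 degrees C. DiscoveRx reagent added for 30–60 minutes at room temperature; luminescence read, quantitative HTS format.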
TGFb SMAD3 inh: inhibitors of TGF-b signaling | HepG2 CAGA-GFP TGF-b/SMAD3 reporter, GFP fluorescence, 18 h; TGF-beta stimulated, 500 pg/mL final | Potency, µM (titrated, usually from 46.1 µM), for the others: at the highest dose activity, negative = inhibition, actives largely listed as inhibitors | 410,000 tested, 1.2% active | AID 588855; also: potency is read from the fitted curve at half-maximal effect; % is scaled to controls: 0 for no effect and ±100 for the full control effect; nearly all actives have a fitted effect of over 65% in size
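Read-out: total well GFP (ex488/em500-530) summed from mean per-cell fluorescence. Cells: HEPG2 CAGA-GFP, 1% FBS DMEM, 18 h at 37 degrees C with 500 pg/mL final TGF-beta. Unstimulated wells served as the full-inhibition control; stimulated DMSO wells = 0%.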
The depositor's hits bear a star; i = inactive; ? = inconclusive; / = not tested or not shown. In the library only some 4.8% were active in any assay of this set; here they are far more common. Unless noted, calls follow the shape of the dose curve; as a rule, active = well fitted curve in the direction sought with a large enough effect; inconclusive = small, poorly fitted or top-dose-only effect, or another doubt; inactive = no such curve, though single readings can be large; an effect the other way counts as inactive or inconclusive.

SMILES	S2 tox	HepG2 tox	DRD3 agonist	ATXN2 expr inh	DRD3 antagonist	TGFb SMAD3 inh
O=C1C=C(c2c(O)ccc3ccccc23)c2ccccc2C1=O	/	13µM*	-9	16µM*	-62*	2.8µM*
Cc1ccc(-c2csc(NCCc3nc4cc(Cl)c(Cl)cc4n3CCCO)n2)cc1	i	-18%	70*	-6%	5	?
Cc1nc(C)c(CC(=O)N2CCOc3ccc(CN4CCOCC4)cc3C2)s1	i	/	/	/	/	/
CCc1cccc(OCCOCCN2CCCC2)c1	i	0%	-3	-5%	-71*	15%
O=C(Nc1nc2ccccc2s1)c1ccc([N+](=O)[O-])o1	?	-30%	-9	/	-22	?
COc1ccccc1-c1cc2nc(C)c(CCC(=O)NCc3cccc(Cl)c3)c(C)n2n1	i	-19%	-2	0%	/	?
CCCCOc1c(C(=O)c2c(F)cc(C)cc2F)cnc2n[nH]cc12	/	/	/	9.7µM*	/	/
COc1ccc(/C=C/C(=O)NC(=S)N2CCN(c3ccccc3OC)CC2)cc1	i	1%	-16	67%	-50*	4%
C=CCNCCCOc1ccc(Cl)cc1Br	i	0%	-15	7%	-67*	0%
Cc1c(C(=O)NCc2ccc(F)cc2)sc(=O)n1Cc1ccc(Cl)c(Cl)c1	i	-24%	-9	?	-74*	?
Cc1cc(C)c(S(=O)(=O)/N=C2\C=C(NS(=O)(=O)c3ccccc3)C(=O)c3ccccc32)c(C)c1	?	0%	-7	-5%	-13	-1%
COc1ccc2c(=O)c(C)c(-c3ccccc3)oc2c1CN(C)C	/	/	-6	/	/	/
Cc1cc(OCC(=O)N2CCC(c3nc4ccccc4s3)CC2)ccc1Cl	?	-10%	11	?	/	10µM*
CN(CC(=O)Nc1ccc(Cl)cc1)C(=O)CCc1ccccc1	i	-7%	-8	-2%	-2	1%
Cn1cncc1C#Cc1ccc2cc(C(C)(C)O)oc(=O)c2c1	i	-19%	18	7%	14	2%
O=C(C(c1ccccc1)c1ccccc1)N1CCCc2ccccc21	i	-2%	0	31%	-61*	1%
O=C(CN1CCOCC1)N/N=C/c1c(O)ccc2ccccc12	?	0%	28	11µM*	4	-4%
N#Cc1ccc(Oc2ccc3c(c2)COB3O)cc1	/	/	/	-23%	/	/
COc1cc(NS(=O)(=O)c2cccc3nsnc23)c(C(=O)O)cc1OC	i	7%	-4	1%	-83*	4%
CCn1nc(C)c2c(-c3ccccc3)cc(=O)n(C(C)C(=O)NCc3ccc(C)cc3)c21 (configuration not stated)	?	-18%	-18	-37%	/	?
CC(=O)N(C)C1=C(N2CCOCC2)C(=O)c2ccccc2C1=O	3.5µM*	0.56µM*	-33	1.4µM*	-57*	1.6µM*
Cc1cc(C)c(NC(=O)CCn2c(=O)c3cccn3c3cccnc32)c(C)c1	/	-3%	4	/	/	-2%
O=C(NC(=Nc1nc2ccccc2o1)NC(=O)c1ccccc1)c1ccccc1	i	-11%	-11	36%	-4	0%
c1cncc(OC2CCN(Cc3ccc4c(c3)CN(Cc3ccc5c(c3)OCCO5)CCO4)CC2)c1	i	/	/	/	/	/
O=C(NCCCN1CCc2ccccc2C1)C1CCN(S(=O)(=O)N2CCCC2)CC1	i	-24%	-28	4%	-80*	-13%
SMILES	S2 tox	HepG2 tox	DRD3 agonist	ATXN2 expr inh	DRD3 antagonist	TGFb SMAD3 inh
O=C(Nc1ccccc1Cl)c1c(F)c(F)c(F)c(F)c1F	i	-28%	-5	-1%	-62*	0%
C[C@H](NC(=O)c1[nH]cnc1C(=O)Nc1ccc(CNC(=O)OC(C)(C)C)cc1)C(=O)OCc1ccccc1	/	-28%	80*	?	42	?
CCCCCOc1ccc(CSCCNC(=S)Nc2ccccc2)cc1	i	-9%	-5	-5%	-10	-11%
FC(F)(F)c1cc(CCN2CCNC[C@@H]2CC2CCCCC2)cc(C(F)(F)F)c1	/	-100%	-4	22µM*	-10	?
CCN1CCN(CC(=O)N2N=CCC2c2ccccc2)CC1 (configuration not stated)	i	-5%	-9	9%	-51*	11%
CCCc1oc2ccc(NS(=O)(=O)c3ccc(OC)cc3)cc2c1C(=O)OCC	/	-105%	8	/	/	10µM*
COc1ccc(Nc2nc(N)c([N+](=O)[O-])c(NCCO)n2)cc1	i	-35%	2	-19%	1	?
CCOC(=O)C1=C(CNCc2ccc(C)cc2)NC(=O)NC1c1cc(C)ccc1C (configuration not stated)	?	-19%	23	-5%	22	?
Cc1ccc(S(=O)(=O)N2CCN(c3nc(-c4cccs4)nc4ncccc34)CC2)cc1	/	-11%	/	/	/	0%
CCOc1ccc(NC(=O)c2cnn3c2NC(c2cccc(OC)c2)=CC3c2ccccc2)cc1 (configuration not stated)	?	0%	11	-13%	/	1%
COc1ccc(-c2cc3nc(C)cc(N)n3n2)cc1	?	10µM*	-3	-28%	-8	7%
Cc1ccc(/C=N/NC(=O)CSc2nc3ccccc3s2)o1	i	-9%	-4	1%	-8	1%
COc1ccccc1Cc1c(C2CCCCC2)nc2ccc(C)cn12	/	-51%	-15	?	?	16µM*
Oc1cccc(NC(=S)N=Nc2c(O)[nH]c3ccc(Br)cc23)c1	i	-105%	6	-25%	-12	?
Cc1ccc(OCCCCN2CCCC(C)C2)c([N+](=O)[O-])c1 (configuration not stated)	i	-3%	-18	-19%	-80*	0%
O=S(=O)(c1cccc(F)c1)N1CCN(c2nc(-c3cccs3)nc3ccccc23)CC1	/	8%	/	/	/	-9%
COc1ccc(-c2csc3ncnc(Nc4ccccc4)c23)cc1	i	-12%	0	6%	/	1%
O=C(NCc1ccccc1)c1cc2ccc3cccnc3c2[nH]1	/	-19%	-11	/	/	-8%
O=S(=O)(Nc1ccccc1)c1ccc(Oc2ncc(C(F)(F)F)cc2Cl)cc1	?	-105%	-1	?	-63*	?
CN1CCN(C2CN(Cc3cn(Cc4cccc(C(F)(F)F)c4)nn3)S(=O)(=O)C2)CC1 (configuration not stated)	i	/	-2	2%	-51*	/
